# Results: PubChem BioAssay (NCI)
# About 83,000 compounds went through this panel and 20% of them were active in at least one assay; those are over-represented in the sample as a whole.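 Step 1: grow cells in 96-well plates. Step 2: add test compound at a single concentration. Step 3: incubate 48 h. Step 4: record percent growth.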 Unmarked numbers belong to inactive results. The source made the active and inactive calls. Rule for the calls: active = growth percent below 10; inactive = the rest.
# Experiments:
# Test in all cases: NCI-60 one-dose screen, 48 h (100 = growth as untreated, 0 = no growth, -100 = all killed)
# Conditions in all cases: 10 µM
# [1] = tested on: RPMI-8226 leukemia
# [2] = tested on: OVCAR-8 ovarian
# [3] = tested on: OVCAR-5 ovarian
# [4] = tested on: OVCAR-4 ovarian
# [5] = tested on: SK-OV-3 ovarian
# [6] = tested on: IGROV1 ovarian
# [7] = tested on: OVCAR-3 ovarian
# [8] = tested on: HS 578T breast
# [9] = tested on: NCI/ADR-RES ovarian
# [10] = tested on: T-47D breast
# [11] = tested on: BT-549 breast
# [12] = tested on: MDA-MB-435 melanoma
# [13] = tested on: SW-620 colon
# [14] = tested on: MCF7 breast
# [15] = tested on: HCT-116 colon
# [16] = tested on: HCC-2998 colon
# [17] = tested on: KM12 colon
Compound,growth [1],growth [2],growth [3],growth [4],growth [5],growth [6],growth [7],growth [8],growth [9],growth [10],growth [11],growth [12],growth [13],growth [14],growth [15],growth [16],growth [17]
COc1ccc(-c2nn(-c3cccc(NC(=O)c4ccc(Cl)c(Cl)c4)c3)cc2-c2ccncc2)cc1Cl,58%,75.5%,92.4%,93.3%,82.2%,84.5%,81.9%,72.5%,61.4%,62.8%,95.4%,24.8%,81.5%,72.1%,69.6%,82%,55.8%
COc1cc(Cl)cc(-c2nn(-c3cccc(NC(=O)Nc4ccc(Cl)c(C(F)(F)F)c4)c3)cc2-c2ccncc2)c1,-29.1% (active),8.71% (active),19.2%,16.6%,12%,30.2%,-22.6% (active),14.6%,6.07% (active),8.1% (active),9.81% (active),-16.8% (active),12.7%,2.57% (active),3.39% (active),18.1%,9.1% (active)
COc1ccc(S(=O)(=O)NCCCNc2nccc(-c3c(-c4ccc(F)cc4)nc4sccn34)n2)cc1,47.8%,41.9%,92.6%,77.3%,74.5%,30.2%,74.9%,83%,53.3%,24.2%,70.6%,27.9%,74.8%,33.6%,42.1%,65.5%,40.6%
Nc1nc(N)c(NC(=O)CNc2ccc(C(=O)O)cc2)c(N)n1,98%,105%,108%,104%,107%,118%,118%,103%,123%,94.6%,116%,105%,105%,91.3%,113%,107%,114%
COc1ccc2c(c1)N(CCO)C1=C(C(=O)OC1)C2c1cc(OC)c(OC)c(OC)c1 (configuration not stated),18.7%,7.94% (active),39.8%,51%,20.6%,9.98% (active),-53.2% (active),-6.85% (active),-14.7% (active),71.9%,20.5%,-48.2% (active),19.4%,19.3%,4.03% (active),–,-43% (active)
COc1ccc2c(c1)sc1nc(-c3ccccc3)c(-c3ccc(O)c(OC)c3)n12,78.5%,97.5%,107%,102%,96%,72.8%,83.5%,84.6%,64.6%,111%,68.2%,-24.6% (active),39.9%,93.4%,33.2%,42.5%,37.1%
O=C(Nc1cccc(Br)c1)c1cc(=O)[nH]c2ccccc12,80.2%,92.9%,90.8%,97.6%,97.7%,17.9%,92.4%,105%,88.6%,92.1%,82.1%,101%,102%,84%,109%,104%,101%
COc1ccc2c(c1)N(CCO)C1=C(C(=O)OC1)C2c1ccc(OC)c(OC)c1 (configuration not stated),62.9%,48.7%,47.7%,64.6%,40.5%,53.4%,-18.2% (active),31%,71.8%,45.5%,64.2%,-25.9% (active),17.5%,27.3%,26.7%,–,18.7%
COc1ccccc1CNCCCN1C(=O)c2ccc3c4c(ccc(c24)C1=O)C(=O)N(CCCN)C3=O,-13.6% (active),-24.2% (active),-29.7% (active),-67.1% (active),27.3%,-52.7% (active),-27.8% (active),-13% (active),59.4%,-42.6% (active),-43.4% (active),-88.3% (active),-69.8% (active),-29.4% (active),-4.19% (active),-56.8% (active),4.38% (active)
COc1ccc(-c2cc(/C=C3\C(=O)Nc4ccc(OC)cc43)[nH]n2)cc1,20.6%,48.8%,82.5%,79.8%,33.6%,31.8%,2.64% (active),14%,21.7%,47.3%,61.5%,-25.1% (active),19.3%,7.36% (active),–,52.8%,8.99% (active)
CC1(C)OC2=C(CC1Br)C(=O)C(=O)c1ccccc12 (configuration not stated),-28.1% (active),-46.4% (active),-80.5% (active),-99.4% (active),77.8%,-80.2% (active),-96.5% (active),8.65% (active),-44.7% (active),-45.4% (active),-99.2% (active),-87.4% (active),-81.5% (active),-66.3% (active),–,-19.7% (active),-93% (active)
COc1ccc(-c2ccc3cc(C(=O)Nc4ccc(O)c(C(=O)/C=C/c5cc(OC)c(OC)c(OC)c5)c4)ccc3c2)cc1,60.2%,84.9%,108%,94.5%,109%,89.6%,100%,102%,95.4%,85.5%,102%,93.4%,94.2%,87.3%,79.2%,–,104%
CN(C)N=Nc1nn(C(=O)Nc2ccc(Cc3ccccc3)cc2)c2ccccc12,47.5%,48.8%,71%,52.1%,102%,84.8%,45.7%,100%,46.6%,24.3%,75%,48.5%,34.4%,21.1%,–,10.1%,12.9%
c1ccc(CNc2ncnc3scc(-c4cccs4)c23)nc1,40.9%,63.1%,99%,41.2%,85.1%,63.6%,52.8%,79.7%,58.8%,47.3%,63.7%,63.7%,86.1%,67.1%,–,106%,–
CCN(CC)CCC(=O)Nc1cccc2c1C(=O)c1c(c(O)c3ccccc3c1O)C2=O,33.2%,45.3%,80.9%,60.2%,63.6%,36.9%,64.8%,76.6%,46.9%,41.2%,68.8%,91.6%,43.8%,30.3%,44.9%,80.9%,56.9%
COc1cc(-c2cc(/C=C3\C(=O)Nc4ccc(Cl)cc43)[nH]n2)cc(OC)c1OC,-18.3% (active),7.57% (active),68.4%,17%,82.5%,-10.2% (active),34.2%,6.98% (active),11.4%,24.8%,27.1%,10.3%,27.3%,0.175% (active),4.26% (active),73.2%,7.16% (active)
O=C1OCC2=C1C(c1cccc(Cl)c1)c1cc3c(cc1N2CCO)OCCO3 (configuration not stated),20.2%,1.27% (active),30.3%,56.2%,26.1%,22.2%,-52.2% (active),-6.14% (active),0.234% (active),73.5%,32.4%,-42.1% (active),18.7%,18%,6.21% (active),–,-32.8% (active)
CCCC#CCN(CC)CC,105%,100%,112%,104%,107%,110%,117%,105%,114%,108%,120%,95%,107%,102%,109%,120%,111%
